# PME-1 primary: PME-1 inhibitors via competitive probe labeling, primary screen, biochemical, fluorescence polarization, FP-Rh probe, HTS | Protein phosphatase methylesterase 1 (Homo sapiens), Q9Y570 | recombinant PME-1 | inhibition, % at 5.9 µM | 0.53% of 320,000 active;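 active = inhibition above the campaign mean of all compounds plus 3 SD, cut at about 26% in these data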;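 note: competitive labeling of PME-1 active site by serine hydrolase directed probe; 0% = PME-1 with DMSO and 100% = wells lacking PME-1 enzyme; inhibitors block probe labeling so polarization falls and inhibition rises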
# PREPL inhibitor: PREPL enzyme inhibitors, primary screen, biochemical, fluorescence polarization; Prolyl endopeptidase-like (Homo sapiens), Q4J6C6; inhibition, % at 5.96 µM; recombinant PREPL, fluorescence polarization activity-based probe; 0.68% of 320,000 active;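 note: 0% = enzyme with DMSO and 100% = wells lacking enzyme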
# LYPLA2 inh: LYPLA2 inhibitors, primary screen, counter-screen for PME1 inhibitor project, biochemical, fluorescence polarization, FP-Rh probe ABPP | Acyl-protein thioesterase 2 (Homo sapiens), O95372 | recombinant LYPLA2 | inhibition, % at 5.9 µM | 0.38% of 320,000 active;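 active = inhibition above the screen-wide mean plus 3 SD, limit set per campaign, cut at about 26% in these data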;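 note: 0% = LYPLA2 with DMSO and 100% = wells lacking LYPLA2 enzyme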
# Target sequence (O95372 whole entry, looked up): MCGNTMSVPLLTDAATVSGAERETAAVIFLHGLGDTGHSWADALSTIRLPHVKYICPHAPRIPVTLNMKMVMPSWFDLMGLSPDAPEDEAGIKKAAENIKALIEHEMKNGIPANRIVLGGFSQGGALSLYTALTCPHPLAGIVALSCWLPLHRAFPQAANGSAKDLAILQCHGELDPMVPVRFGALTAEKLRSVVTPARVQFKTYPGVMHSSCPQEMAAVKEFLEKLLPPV
# Fam108B counter: mouse Fam108B serine hydrolase inhibitors, primary screen, counter-screen for RBBP9 inhibitor project, biochemical, fluorescence polarization | recombinant Fam108B, FP-Rh probe fluorescence polarization | inhibition, % at 9.51 µM | 0.33% of 300,000 active | AID 1947, 2009;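 active = inhibition above the screen mean inhibition plus 3 SD, computed separately per campaign, cut at about 18% in these data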;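 note: inhibitors lower polarization as less probe binds the enzyme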
# LYPLA1 counter: LYPLA1 inhibitors, primary screen, counter-screen for PME1 inhibitor project, biochemical, fluorescence polarization, FP-Rh probe ABPP. recombinant LYPLA1. inhibition, % at 5.9 µM. 0.16% of 320,000 active;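 active = inhibition above the mean of all tested compounds plus 3 SD, set per campaign, cut at about 14% in these data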;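 note: inhibitors block serine hydrolase probe labeling of LYPLA1 so polarization falls; 0% = enzyme with DMSO and 100% = wells lacking LYPLA1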
# PREPL confirm: human PREPL enzyme inhibitors, confirmation, biochemical, fluorescence polarization; recombinant PREPL, fluorescence polarization activity probe; 67% of 2,000 active; inhibition, % at 5.96 µM; shares compounds with PREPL inhibitor;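 note: 0% = protein with DMSO and 100% = wells lacking protein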
# * hit, by the source's call; nt = no result given. Shown are actives, neighbours in structure and some others; about 1.3% of the full set was active somewhere. Cut-off read from the data, not from the text of the source, unless noted: active = inhibition above about 43%; inactive = the rest.
SMILES,PME-1 primary,PREPL inhibitor,LYPLA2 inh,Fam108B counter,LYPLA1 counter,PREPL confirm
COC(=O)CCSC(=S)N1CCOCC1,4,-5,7,-3,-1,nt
O=C(NCCc1c[nH]c2ccccc12)C(=O)NCC(c1ccco1)N1CCN(c2ccc(F)cc2)CC1 (centres undefined),0,16,-3,-2,-3,nt
CCCCCCOc1ccc(C(=O)O)cc1,2,2,8,4,2,nt
COc1cccc2[nH]c3c(N4CCN(Cc5ccc6c(c5)OCO6)CC4)ncnc3c12,20,73*,-1,4,-4,60*
COc1cccc(C(=O)NN2C(=S)N(c3ccccc3)C(=O)C2CC(N)=O)c1 (centres undefined),-4,-4,0,-3,-2,nt
O=c1[nH]c2ccc(NCc3ccccc3OCc3ccc(Cl)cc3)cc2[nH]1,9,72*,7,4,3,73*
O=C(Cc1ccc2c(c1)OCCO2)N1CCN(S(=O)(=O)c2cccc(C(F)(F)F)c2)CC1,2,81*,-2,-2,-5,5
COc1ccccc1C1=NOC(COc2ccc3c(C)cc(=O)oc3c2)C1 (centres undefined),1,-2,7,-7,2,nt
CCN(C(=O)CSc1nc2ccccc2n1C)C1CCS(=O)(=O)C1 (centres undefined),-3,1,4,nt,4,nt
CN(Cc1ccccc1)C(=O)COC(=O)CCC(=O)c1ccc(F)cc1,nt,13,nt,nt,nt,nt
O=S(=O)(c1cccc(Br)c1)N1CCN(C(=S)NCC2CCCO2)CC1 (centres undefined),4,10,9,-1,0,nt
CCOC(=O)N1CCN(C(=O)C(=O)Nc2sc3c(c2C(N)=O)CC(C)(C)OC3)CC1,1,0,1,1,-1,nt
CN1CCN(C(=O)C2=C[C@@H](c3ccc(C(F)(F)F)cc3)C[C@@H](OCc3ccc(CO)cc3)O2)CC1,-4,59*,-7,6,-2,59*
COc1ccc(-[n+]2c(C)cc(/C=C3\Sc4ccccc4N3C)cc2C)cc1,-4,70*,8,4,3,69*
CN1c2ccccc2Oc2nnc(N3CCN(Cc4ccccc4)CC3)cc21,10,46*,1,6,-2,37
CCN1CCc2nc3sc(C(=O)N4CCc5ccccc5C4)c(N)c3cc2C1,7,65*,7,-1,0,48*
CC(/C=N/NC(=O)CSc1ccccn1)=C\c1ccc(C(C)C)cc1,-9,-5,20,-1,-3,nt
C#CCOCCOCCOCCNc1nc(N2CCN(C(=O)CCCCCCCCCCNC(=O)[C@H](CCCCN)n3cc(CCO)nn3)CC2)nc(N2CCN(C(=O)CCCCCCCCCCNC(=O)[C@H](CCCCN)n3cc(CCO)nn3)CC2)n1,-3,58*,-1,0,2,47*
O=C(O)/C=C\C(=O)Nc1ccc(N2CCN(c3ccc(F)cc3)CC2)cc1,7,51*,3,4,-1,25
COc1nc(NCCN2CCOCC2)nc(Nc2ccc([N+](=O)[O-])cc2)n1,-2,47*,-8,-2,0,41
Cn1c(=O)c2c(ncn2CC(=O)N2CCN(S(=O)(=O)c3ccc(F)cc3)CC2)n(C)c1=O,13,-3,1,nt,4,nt
CCSc1ccccc1C(=O)NCCCn1ccnc1,0,12,-1,-1,1,nt
O=C(c1ccccc1)N1CCN(c2ccc(NCc3ccc4c(c3)OCO4)cc2)CC1,2,74*,20,0,4,53*
CCCn1c(C)cc(-c2csc(N)n2)c1C,-2,44*,5,-2,3,27
O=C(NCCO)Nc1ccc2nsnc2c1,5,-1,5,0,8,nt
CC1(c2ccccc2Cl)NC(=O)N(CC(=O)N2c3ccccc3NC(=O)C2(C)C)C1=O (centres undefined),5,12,-2,nt,-4,nt
C=CCN1C=C2C(=O)C(C)(OC(=O)CCC(=O)OC)C(=O)C(Br)=C2C=C1c1ccc(OC)cc1 (centres undefined),6,74*,8,5,10,58*
COCc1c(C(=O)OCc2nnc(-c3ccc([N+](=O)[O-])cc3)o2)oc2ccccc12,nt,43*,nt,nt,nt,40

# Compound activity from PubChem BioAssay.
